According to PubChem BioAssay (NCI):
The panel holds about 79,000 compounds, 15% with a hit somewhere; the sample as a whole holds those more often. Activity calls are given as the source filed them. No stated cut-off is given here; in the data, active means growth inhibition above about 70%; inactive means the rest.

Columns and labels:
[1] = NCI Yeast Anticancer Drug Screen. Data for the rad52 strain (AID 147);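 further: 0% = growth of vehicle-treated control cultures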; details: S. cerevisiae rad52 mutant growth inhibition, hits give high values
Summary of the method: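 DNA repair-defective yeast; compound exposure; growth scored against vehicle controls.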

[2] = NCI Yeast Anticancer Drug Screen. Data for the wt1 strain (AID 149);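 further: 0% = growth of vehicle-treated wt1 cultures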; details: S. cerevisiae wt1 strain (SPY 50644) growth inhibition, hits give high values
Summary of the method: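 wt1 strain grown with compound or vehicle; inhibition taken from the growth difference.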

[3] = NCI Yeast Anticancer Drug Screen. Data for the rad50EPP+ strain (AID 151);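 further: 0% = growth of vehicle-treated control cultures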; details: S. cerevisiae rad50 mutant strain, hits give high values
Summary of the method: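 rad50EPP+ yeast treated with test compounds. Readout: growth vs vehicle control.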

[4] = NCI Yeast Anticancer Drug Screen. Data for the rad50 strain (AID 155);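 further: 0% = growth of vehicle-only cultures of the same strain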; details: S. cerevisiae rad50 strain growth inhibition, hits give high values
Summary of the method: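 DNA repair mutant yeast, compound exposure, growth read-out; inhibition is taken relative to vehicle.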

[5] = NCI Yeast Anticancer Drug Screen. Data for the rad14 strain (AID 159);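 further: 0% = growth of vehicle-treated control cultures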; details: S. cerevisiae rad14 strain growth inhibition, hits give high values
Summary of the method: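 DNA repair-defective yeast, compound-exposed; % growth inhibition derived by comparison with vehicle-treated controls.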

[6] = NCI Yeast Anticancer Drug Screen. Data for the sgs1 mgt1 strain (AID 161);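 further: 0% = growth of cultures given vehicle only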; details: S. cerevisiae sgs1 mgt1 strain, hits give high values
Summary of the method: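 Growth of a repair-deficient yeast mutant was monitored after compound treatment and expressed as inhibition relative to vehicle-treated cultures.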

[7] = NCI Yeast Anticancer Drug Screen. Data for the CLN2oe strain (AID 163);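 further: 0% = growth of vehicle-only control cultures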; details: S. cerevisiae CLN2oe strain, hits give high values
Summary of the method: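 Compound-treated yeast; growth vs vehicle ctrl = % inhibition. Genetically altered strain (cell-cycle control).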

[8] = NCI Yeast Anticancer Drug Screen. Data for the cln2 rad14 strain (AID 165);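 further: 0% = growth equal to vehicle treated cultures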; details: S. cerevisiae cln2 rad14 strain, hits give high values
Summary of the method: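 Growth inhibition, relative to vehicle-treated controls, is the read-out. The test organism is a yeast strain with defined genetic alterations, cln2 rad14.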

[9] = NCI Yeast Anticancer Drug Screen. Data for the bub3 strain (AID 167); details: S. cerevisiae bub3 mutant strain, hits give high values
Summary of the method: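 In this screen, a yeast mutant lacking normal mitotic checkpoint function is challenged with compound. Relative growth versus vehicle gives the inhibition value.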

[10] = NCI Yeast Anticancer Drug Screen. Data for the wt2 strain (AID 169);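 further: 0% = growth of vehicle-treated yeast cultures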; details: S. cerevisiae wt2 strain growth inhibition, hits give high values
Summary of the method: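 Compound exposure of yeast; growth compared with vehicle controls; inhibition reported.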

[11] = NCI Yeast Anticancer Drug Screen. Data for the mlh1 strain (AID 171);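 further: 0% = growth of vehicle-treated control cultures of the same strain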; details: S. cerevisiae mlh1 strain growth inhibition, hits give high values
Summary of the method: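 Compounds are applied to a genetically altered yeast strain, and its growth is compared with that of vehicle-treated cultures to give percent inhibition.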

[12] = NCI Yeast Anticancer Drug Screen. Data for the sgs1 strain (AID 173);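 further: 0% = growth of vehicle-only control cultures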; details: S. cerevisiae sgs1 mutant, hits give high values
Summary of the method: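 Compounds applied to genetically altered yeast; growth compared with vehicle-treated cultures to give % inhibition.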

[13] = NCI Yeast Anticancer Drug Screen. Data for the mlh1 rad18 strain (AID 175); details: S. cerevisiae mlh1 rad18 strain growth inhibition, hits give high values
Summary of the method: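 Cells of a genetically altered yeast strain, deficient in DNA damage repair, were treated with compound. Their growth was then compared with that of vehicle-treated cultures to give inhibition.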

[14] = NCI Yeast Anticancer Drug Screen. Data for the rad18 strain (AID 177); details: S. cerevisiae rad18 mutant growth inhibition, hits give high values
Summary of the method: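 Compounds are applied to a repair-deficient yeast strain, and growth is compared with that of vehicle-treated cultures to give percent inhibition.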

[15] = NCI Yeast Anticancer Drug Screen. Data for the mgt1 strain (AID 153); details: S. cerevisiae mgt1 mutant growth inhibition, hits give high values
Summary of the method: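 Growth inhibition relative to vehicle controls was scored for the mgt1 yeast strain after compound exposure.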

[16] = NCI Yeast Anticancer Drug Screen. Data for the mec2-1 strain (AID 157); details: S. cerevisiae mec2-1 strain, hits give high values
Summary of the method: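 Growth inhibition is read against vehicle-treated controls after compound exposure of the mec2-1 yeast strain, which is defective in DNA damage repair or cell cycle control.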

[17] = at 5.0 µM (retest, dose inferred, filed as 0.5)
[18] = at 50.0 µM (retest, dose inferred, filed as 5.0)

Measured: growth inhibition

BrCC[P+](c1ccccc1)(c1ccccc1)c1ccccc1
active: [1]; at 33.0 µM 94% | [1]; at 100.0 µM 96% | [2]; at 33.0 µM 96% | [2]; at 100.0 µM 98% | [3]; at 33.0 µM 88% | [3]; at 100.0 µM 95% | [4]; at 33.0 µM 94% | [4]; [18] 97% | [4]; at 50.0 µM 84.7% | [4]; at 100.0 µM 95% | [5]; at 33.0 µM 94% | [5]; at 100.0 µM 97% | [6]; [18] 99% | [6]; at 50.0 µM 87% | [7]; at 33.0 µM 90% | [7]; at 100.0 µM 95% | [8]; [18] 98% | [8]; at 50.0 µM 73.8% | [9]; at 33.0 µM 93% | [9]; [18] 98% | [9]; at 50.0 µM 87.8% | [9]; at 100.0 µM 97% | [10]; at 33.0 µM 88% | [10]; at 100.0 µM 95% | [11]; at 33.0 µM 93% | [11]; at 100.0 µM 97% | [12]; at 33.0 µM 89% | [12]; at 100.0 µM 94% | [13]; [18] 96% | [13]; at 50.0 µM 83.6% | [14]; at 33.0 µM 95% | [14]; at 100.0 µM 95%
inactive: [1]; at 1.2 µM -39% | [1]; at 3.7 µM -45% | [1]; at 11.0 µM 58% | [2]; at 1.2 µM -60% | [2]; at 3.7 µM -56% | [2]; at 11.0 µM -4% | [3]; at 1.2 µM -44% | [3]; at 3.7 µM -47% | [3]; at 11.0 µM 19% | [4]; at 1.2 µM -36% | [4]; at 3.7 µM -30% | [4]; [17] 19% | [4]; at 11.0 µM 54% | [5]; at 1.2 µM -32% | [5]; at 3.7 µM -52% | [5]; at 11.0 µM -16% | [6]; [17] 49% | [7]; at 1.2 µM -21% | [7]; at 3.7 µM -22% | [7]; at 11.0 µM 2% | [8]; [17] 43% | [9]; at 1.2 µM -70% | [9]; at 3.7 µM -32% | [9]; [17] 47% | [9]; at 11.0 µM 32% | [10]; at 1.2 µM -15% | [10]; at 3.7 µM -5% | [10]; at 11.0 µM 15% | [11]; at 1.2 µM -38% | [11]; at 3.7 µM -70% | [11]; at 11.0 µM 28% | [12]; at 1.2 µM -35% | [12]; at 3.7 µM -56% | [12]; at 11.0 µM -40% | [13]; [17] 5% | [14]; at 1.2 µM -59% | [14]; at 3.7 µM -42% | [14]; at 11.0 µM 54%

COc1ccc2c(c1)C(=O)c1ccccc1C2
active: [9]; at 11.0 µM 74% | [9]; at 33.0 µM 82% | [9]; [18] 85% | [9]; at 50.0 µM 75% | [9]; at 100.0 µM 80%
inactive: [1]; at 1.2 µM 3% | [1]; at 3.7 µM 9% | [1]; at 11.0 µM 20% | [1]; at 33.0 µM 35% | [1]; at 100.0 µM 34% | [2]; at 1.2 µM 2% | [2]; at 3.7 µM 1% | [2]; at 11.0 µM 5% | [2]; at 33.0 µM 6% | [2]; at 100.0 µM 4% | [15]; at 1.2 µM -4% | [15]; at 3.7 µM 2% | [15]; at 11.0 µM 5% | [15]; at 33.0 µM 7% | [15]; at 100.0 µM 10% | [4]; at 1.2 µM 3% | [4]; at 3.7 µM 18% | [4]; [17] -23% | [4]; at 11.0 µM 31% | [4]; at 33.0 µM 48% | [4]; [18] 30% | [4]; at 50.0 µM 7% | [4]; at 100.0 µM 35% | [16]; at 1.2 µM -1% | [16]; at 3.7 µM 5% | [16]; [17] -4% | [16]; at 11.0 µM -1% | [16]; at 33.0 µM 6% | [16]; [18] 23% | [16]; at 50.0 µM 24.4% | [16]; at 100.0 µM 6% | [5]; at 1.2 µM 1% | [5]; at 3.7 µM 6% | [5]; at 11.0 µM 8% | [5]; at 33.0 µM 6% | [5]; at 100.0 µM 7% | [6]; [17] 19% | [6]; [18] 0% | [6]; at 50.0 µM -5.05% | [7]; at 1.2 µM -3% | [7]; at 3.7 µM -1% | [7]; at 11.0 µM 0% | [7]; at 33.0 µM 9% | [7]; at 100.0 µM 4% | [8]; [17] -18% | [8]; [18] 4% | [8]; at 50.0 µM -19.8% | [9]; at 1.2 µM 42% | [9]; at 3.7 µM 67% | [9]; [17] 65% | [10]; at 1.2 µM -1% | [10]; at 3.7 µM 3% | [10]; at 11.0 µM 6% | [10]; at 33.0 µM 7% | [10]; at 100.0 µM 7% | [11]; at 1.2 µM 1% | [11]; at 3.7 µM -1% | [11]; at 11.0 µM 4% | [11]; at 33.0 µM 11% | [11]; at 100.0 µM 28% | [12]; at 1.2 µM -3% | [12]; at 3.7 µM -4% | [12]; at 11.0 µM 0% | [12]; at 33.0 µM 0% | [12]; at 100.0 µM 1% | [13]; [17] 2% | [13]; [18] 31% | [13]; at 50.0 µM 15.6% | [14]; at 1.2 µM -2% | [14]; at 3.7 µM -1% | [14]; at 11.0 µM 6% | [14]; at 33.0 µM 7% | [14]; at 100.0 µM -6%

O=[n+]1c2ccc(Cl)cc2n([O-])c2ccc(Cl)cc21
inactive: [1]; at 1.2 µM 5% | [1]; at 3.7 µM 12% | [1]; at 11.0 µM 23% | [1]; at 33.0 µM 44% | [1]; at 100.0 µM 57% | [3]; at 1.2 µM 9% | [3]; at 3.7 µM 18% | [3]; at 11.0 µM 35% | [3]; at 33.0 µM 57% | [15]; at 1.2 µM -3% | [15]; at 3.7 µM -1% | [15]; at 11.0 µM 2% | [15]; at 33.0 µM 5% | [15]; at 100.0 µM 10% | [4]; at 1.2 µM 9% | [4]; at 3.7 µM 19% | [4]; [17] -9% | [4]; at 11.0 µM 39% | [4]; at 33.0 µM 61% | [4]; [18] 47% | [4]; at 50.0 µM -5.4% | [16]; at 1.2 µM -1% | [16]; at 3.7 µM 0% | [16]; [17] 1% | [16]; at 11.0 µM 2% | [16]; at 33.0 µM 9% | [16]; [18] -5% | [16]; at 50.0 µM -1% | [16]; at 100.0 µM 15% | [5]; at 1.2 µM 0% | [5]; at 3.7 µM 2% | [5]; at 11.0 µM 4% | [5]; at 33.0 µM 6% | [5]; at 100.0 µM 10% | [6]; [17] -4% | [6]; [18] 20% | [6]; at 50.0 µM 13.3% | [7]; at 1.2 µM -1% | [7]; at 3.7 µM 0% | [7]; at 11.0 µM 0% | [7]; at 33.0 µM -1% | [7]; at 100.0 µM -1% | [8]; [17] -10% | [8]; [18] -13% | [8]; at 50.0 µM -74.2% | [9]; at 1.2 µM -1% | [9]; at 3.7 µM 0% | [9]; [17] 11% | [9]; at 11.0 µM 2% | [9]; at 33.0 µM 9% | [9]; [18] 22% | [9]; at 50.0 µM -7.55% | [9]; at 100.0 µM 14% | [10]; at 1.2 µM -5% | [10]; at 3.7 µM -8% | [10]; at 11.0 µM 0% | [10]; at 33.0 µM -5% | [10]; at 100.0 µM 10% | [11]; at 1.2 µM -1% | [11]; at 3.7 µM 1% | [11]; at 11.0 µM 0% | [11]; at 33.0 µM 0% | [11]; at 100.0 µM 5% | [12]; at 1.2 µM -6% | [12]; at 3.7 µM -27% | [12]; at 11.0 µM 4% | [12]; at 33.0 µM 21% | [12]; at 100.0 µM 23% | [13]; [17] 11% | [13]; at 50.0 µM 11.7% | [14]; at 1.2 µM 4% | [14]; at 3.7 µM 12% | [14]; at 11.0 µM 25% | [14]; at 33.0 µM 37% | [14]; at 100.0 µM 63%
active: [3]; at 100.0 µM 74% | [4]; at 100.0 µM 81% | [13]; [18] 84%
